Laboratory results reported in PubChem BioAssay (Tox21).
Inconclusive results are not listed. Calls of active or inactive are those of the source. Unless noted, calls come from the whole dose curve; as a rule, active = well fitted curve in the direction sought with a large enough effect in the repeat runs; inconclusive = weak or mixed curves; inactive = no such curve, though single readings can be large; an effect the other way counts as inactive or inconclusive.

Key:
[1] = qHTS assay for small molecule agonists of the p53 signaling pathway (AID 651631; calls by dose curve; note: nearly all actives have a fitted effect of over 15% in size; note: potency is the fitted concentration of half-maximal effect)
How it was run: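 Quantitative high-throughput format: 4,000 p53RE-bla HCT-116 cells/well, 5 h pre-incubation, 16 h compound exposure at 37 °C, 2 h room-temperature substrate step, fluorescence intensity measured.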

[2] = qHTS assay for small molecules that induce genotoxicity in human embryonic kidney cells expressing luciferase-tagged ATAD5 (AID 651632); note: nearly all actives have a fitted effect of over 15% in size; note: potency is the fitted concentration of half-maximal effect
How it was run: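 Increased luciferase signal from ATAD5-tagged reporter cells indicates DNA-damage-driven ATAD5 induction. HEK293T cells are treated for 16 hr at 37C before detection with Amplite.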

[3] = qHTS assay for small molecule agonists of the p53 signaling pathway - cell viability (AID 651633; calls by dose curve;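 note: p53RE-bla HCT reporter cells with a stable beta-lactamase p53 reporter; series mostly up to about 83 µM; nearly all actives have a fitted effect of over 30% in size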)
How it was run: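 Viability counter-read: CellTiter-Glo luminescence (30 min, room temperature) in the same p53RE-bla plates. These plates had been exposed to compounds for 16 h at 37 C.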

[4] = qHTS assay for small molecules that induce genotoxicity in human embryonic kidney cells expressing luciferase-tagged ATAD5 - cell viability (AID 651634; calls by dose curve; note: nearly all actives have a fitted effect of over 25% in size; note: potency is the fitted concentration of half-maximal effect)
How it was run: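 Cytotoxicity counterscreen in HEK293T cells bearing an ATAD5-luciferase reporter: live-cell protease activity measured by CellTiter-Fluor fluorescence after 15.5 hr compound exposure.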

[5] = qHTS assay for small molecule disruptors of the mitochondrial membrane potential - cell viability (AID 720634; calls by dose curve;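 note: human HepG2 liver cancer cells; series mostly up to about 83 µM; nearly all actives have a fitted effect of over 20% in size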)
How it was run: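 After overnight attachment at 37 C, HepG2 cells received compound or DMSO vehicle for 1 hr. Viability is then taken from ATP-driven luminescence following a 30 min room-temperature CellTiter-Glo step.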

[6] = qHTS assay for small molecule disruptors of the mitochondrial membrane potential (AID 720635); note: potency is the fitted concentration of half-maximal effect
How it was run: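 Mitochondrial membrane potential tracked with Mito-MPS dye, red aggregates (ex 540/em 590 nm) against green monomers (ex 490/em 535 nm). Compound treatment 1 hr at 37C, dye 30 min in HepG2.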

[7] = qHTS assay to test for compound auto fluorescence at 590 nm (red) in HepG2 cells (AID 720674)
How it was run: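 Red autofluorescence (Ex/Em 540/590 nm, Rose Bengal sodium equivalents) was measured in HepG2 cells, 2,000 per well in MEM plus 10% FBS, plated overnight at 37 C. Readings were taken 1 hr after adding 23 nL compound or DMSO, at 37 C and 5% CO2.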

[8] = qHTS assay to test for compound auto fluorescence at 535 nm (green) in HepG2 cells (AID 720675)
[9] = qHTS assay to test for compound auto fluorescence at 590 nm (red) in HEK293 cells (AID 720679)
How it was run: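 Using HEK293 cells at 2,000 per well, the screen added 23 nL of each compound after cell attachment and incubated overnight (37C, 5% CO2). The plate reader then captured red-label fluorescence, Ex/Em 540/590nm.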

[10] = qHTS assay to test for compound auto fluorescence at 460 nm (blue) in HEK293 cells (AID 720678)
How it was run: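 Measured: blue fluorescence (Ex 405/Em 460 nm) of compound-treated HEK293 cells, incubated overnight at 37C with 5% CO2 and scaled to triamterene equivalents.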

Measured: Potency

COCCOCCOCCOCCOC
not listed: [10]
inactive: all other assays above

O=C1[C@H](CC[C@H](O)c2ccc(F)cc2)[C@@H](c2ccc(O)cc2)N1c1ccc(F)cc1
active: [6] 23.7 µM
not listed: [8]
inactive: all other assays above

CC(=O)OCCc1ccccc1
not listed: [8]
inactive: all other assays above

CCCC(C)C
inactive: all assays above

CC(CN)CCCN (stereo not given)
inactive: all assays above

O=[N+]([O-])c1cc[n+]([O-])cc1
inactive: all assays above

C=C(C)C(=O)OC(C)C
not listed: [6] | [9]
inactive: all other assays above

Cn1c(N)nc2nc[nH]c2c1=O
inactive: all assays above

C=Cc1c(C)c2cc3[nH]c(cc4nc(cc5nc(cc1[nH]2)C(C)=C5CCC(=O)O)C(CCC(=O)O)=C4C)c(C)c3C=C
inactive: all assays above

CCN(CCO)CCCC(C)Nc1ccnc2cc(Cl)ccc12 (stereo not given)
inactive: all assays above

CCN(CC)CCOC(=O)C1(c2ccccc2)CCCC1
not listed: [6] | [9] | [10]
inactive: all other assays above

CN(C)C/C=C(/c1ccc(Br)cc1)c1cccnc1
not listed: [6] | [9] | [10]
inactive: all other assays above

FC(F)(F)C(F)(F)C(F)(F)C(F)(F)C(F)(F)C(F)(F)CCI
not listed: [10]
inactive: all other assays above

CNS(=O)(=O)Cc1ccc2[nH]cc(CCN(C)C)c2c1
active: [6] 29.8 µM
inactive: all other assays above

CC(=O)NCCCS(=O)(=O)O
not listed: [9]
inactive: all other assays above

CCCCCCCCN(C)C
inactive: all assays above

O=S(=O)(O)c1ccc(O)c2ncccc12
inactive: all assays above

Nc1nc(N)c(-c2ccccc2)s1
not listed: [10]
inactive: all other assays above

Oc1ccc(Sc2ccc(O)cc2)cc1
active: [1] 57.2 µM | [6] 18.1 µM
inactive: all other assays above

CCCOc1ccc2nc(NC(=O)OC)[nH]c2c1
active: [1] 0.298 µM | [2] 1.68 µM | [4] 0.15 µM
not listed: [10]
inactive: all other assays above

CC[C@H](C)[C@H](N)C(=O)O
not listed: [6] | [9]
inactive: all other assays above

Cc1cccc(C(C)(C)C)c1O
not listed: [7]
inactive: all other assays above

Cc1cccc(Oc2ccccc2)c1
not listed: [10]
inactive: all other assays above

Nc1nc(CC(=O)O)cs1
not listed: [10]
inactive: all other assays above
